# CCHF vOTU inh-1 – blocks the CCHF virus ovarian tumor domain protease | CCHFV vOTU protease, Pep-AMC fluorescence | inhibition, % at 11.5 µM | 0.55% of 370,000 active | AID 651958
# BH1578 lux ind – inducers of Vibrio cholerae quorum light production without autoinducers | V. cholerae BH1578 lux reporter, luminescence, 6 h | activation, % at 18.7 µM | 0.16% of 350,000 active; in the data active means activation mostly above about 9.7%, no sharp cut-off
# SSB-PriA inh – inhibitors of Klebsiella pneumoniae PriA binding to SSB C-terminal tail; inhibition, % at 33 µM; AID 1272365; AlphaScreen SSBct-PriA binding, biotinylated peptide; 0.6% of 430,000 active; in the data active means inhibition mostly above about 37%, no sharp cut-off; inactive means mostly below about 20%
# TcdB GH inh – TcdB glycohydrolase inhibition. P18177. TcdB glycohydrolase enzymatic assay, plate reader. inhibition, % at 9.99 µM. 0.24% of 350,000 active. AID 652162; in the data active means inhibition above about 10%
# DUSP3 inh – blocks human VHR1 dual specificity phosphatase. AID 1654. inhibition, % at 13.3 µM. recombinant VHR phosphatase, pNPP absorbance. P51452. 0.52% of 290,000 active; in the data active means inhibition above about 50%
# Target sequence (P51452 whole entry, looked up): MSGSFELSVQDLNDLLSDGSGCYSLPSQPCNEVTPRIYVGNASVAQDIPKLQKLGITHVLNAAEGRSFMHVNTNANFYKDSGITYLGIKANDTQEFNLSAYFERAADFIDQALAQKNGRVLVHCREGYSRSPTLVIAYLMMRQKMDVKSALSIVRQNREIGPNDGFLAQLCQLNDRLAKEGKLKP
# PrPC TRFRET – reduces human prion protein on the cell surface; P04156; cell surface PrPC, TR-FRET read-out; inhibition, % at 13.8 µM; 0.43% of 370,000 active; AID 720596; in the data active means inhibition above about 24%
# CCHF vOTU inh-2 – confirmation of CCHF virus vOTU protease inhibitors. shares compounds with CCHF vOTU inh-1. Recombinant CCHFV vOTU, Pep-AMC fluorescence. inhibition, % at 11.5 µM. 17% of 1,900 active
# Numbers stand for hits; i = inactive; nt = no result given. Shown are actives, neighbours in structure and some others; about 1.5% of the full set was active somewhere. Unless noted, no stated cut-off is given here; in the data, active means inhibition above about 30%; inactive means the rest.
SMILES,CCHF vOTU inh-1,BH1578 lux ind,SSB-PriA inh,TcdB GH inh,DUSP3 inh,PrPC TRFRET,CCHF vOTU inh-2
CCCOc1cc(N2CCN(C(=O)Nc3ccc(F)c(Cl)c3)CC2)nc(C)n1,nt,nt,i,nt,nt,nt,nt
O=C(CSc1c(-c2ccccc2)[nH]c2ccccc12)Nc1ccc2c(c1)OCO2,nt,nt,i,nt,nt,nt,nt
CC[C@@H](C(=O)N1CCN(c2ncnc3c2nnn3Cc2ccccc2)CC1)c1ccccc1,nt,nt,i,nt,nt,nt,nt
COC(=O)Nc1ccc(OCC(=O)N2CCOCC2)cc1,i,i,i,nt,i,i,nt
Cc1ccc(N2C(=O)[C@@H]3[C@H](C2=O)C2c4ccccc4C=CN2[C@@H]3C(=O)c2ccco2)c(C)c1 (some centres undefined),95,i,i,nt,i,i,53
COc1ccc(/C=N/Nc2nncn2N)cc1Br,91.3,i,nt,i,i,i,i
S=c1[nH]nc(-c2ccccc2)o1,i,i,i,nt,i,i,nt
CCN(CC)c1nc(N)c2c(N)n(-c3ccccc3C)c(=S)c(C#N)c2c1C#N,34,i,i,nt,i,i,39
CCn1nnnc1SCC(=O)N1N=C(c2cccs2)CC1c1cccs1 (centres undefined),30,i,i,i,nt,i,i
Cn1nc(-c2ccccc2NC(=O)c2ccc(Cn3ccnc3)cc2)ccc1=O,nt,nt,i,nt,nt,nt,nt
CCOc1ccc(Nc2oc(-c3ccc(S(=O)(=O)N(C)Cc4ccccc4)cc3)nc2C#N)cc1,nt,nt,i,nt,nt,nt,nt
C=CCn1c(COc2ccc(C)cc2)nnc1SCC(=O)c1ccc(-c2ccccc2)cc1,30,nt,nt,nt,nt,i,i
O=C1CCSCC(C(=O)O)N1 (centres undefined),nt,nt,i,nt,nt,nt,nt
O=C(O)CC1S/C(=N/N=C/c2ccc(-c3ccccc3[N+](=O)[O-])o2)NC1=O (centres undefined),36,i,nt,nt,i,i,i
O=[N+]([O-])c1cnccc1Nc1ccccc1,i,i,i,nt,i,i,nt
O=C(O)c1ccc(NN=C/C=C/c2ccccc2[N+](=O)[O-])cc1,nt,nt,i,nt,nt,nt,nt
CC(=O)c1ccc2nc(N)sc2c1,nt,nt,i,nt,nt,nt,nt
Cc1cc(NN=Cc2ccc(O)cc2)c2cccc(C)c2n1,nt,nt,i,nt,nt,nt,nt
O=C(CC1CSc2nc3[nH]ncc3c(=O)n21)Nc1ccc(F)c(Cl)c1 (centres undefined),nt,nt,i,nt,nt,nt,nt
CC(NS(=O)(=O)/C=C/c1ccccc1)C(=O)O (centres undefined),31.9,i,i,i,i,i,i
NC(CCc1ccccc1)c1csc(NC(=O)NCCc2ccccc2)n1 (centres undefined),i,i,nt,i,nt,i,nt
CCC(C(=O)NCc1ccc2c(c1)cc(C)n2C)c1ccccc1 (centres undefined),nt,nt,i,nt,nt,nt,nt
C#CCNC(=O)C[C@H]1C[C@@]2(C(=O)OC)C(=C[C@H](C3CCCC3)O[C@@H]2C)N(CCCCCCCC)C1=O,39,nt,nt,i,nt,i,i
Cc1ccc2nsnc2c1NC(=S)NC(=O)c1ccco1,58.5,i,i,nt,i,i,i
COc1cccc(NS(=O)(=O)c2ccc3c(c2)C2C=CCC2C(c2ccc(C(=O)O)cc2)N3)c1 (centres undefined),41,i,i,nt,i,i,i
SMILES,CCHF vOTU inh-1,BH1578 lux ind,SSB-PriA inh,TcdB GH inh,DUSP3 inh,PrPC TRFRET,CCHF vOTU inh-2
CCOc1cccc(C(O)=C2C(=O)C(=O)N(Cc3cccnc3)C2c2ccco2)c1 (centres undefined),nt,nt,i,nt,nt,nt,nt
O=C1OC(C(=O)NCCc2ccccc2)Cc2ccc(Cl)cc21 (centres undefined),nt,nt,i,nt,nt,nt,nt
CC1=C(C(=O)N2CCOCC2)CC(CC(=O)NCCCN(C)C)C(=O)N1Cc1ccc(F)cc1 (centres undefined),36.9,nt,nt,i,nt,i,i
CC(=O)Nc1ccc(S(=O)(=O)Nc2ccc(Nc3ccc(-n4ccc(C)n4)nn3)cc2)cc1,nt,nt,i,nt,nt,nt,nt
CC(C(=O)NCc1ccccc1)N1C(=O)c2ccccc2C1=O (centres undefined),i,i,i,i,i,i,nt
COc1ccc(OC2CCN(C(=O)c3cnc(C)cn3)C2)nn1 (centres undefined),nt,nt,i,nt,nt,nt,nt
Cc1nnc(N/N=C/c2cccc(C(F)(F)F)c2)n1N,105,i,nt,i,i,i,i
Cc1onc(-c2ccccc2)c1C(=O)N/N=C/c1ccc(O)c([N+](=O)[O-])c1,33,i,nt,i,i,i,i
O=C(O)c1ccc(Cl)c(S(=O)(=O)N(Cc2ccccc2)c2ccc(Cl)cc2)c1,31.1,i,i,i,i,i,i
CCOC(=O)Nc1ccc(NCc2ccc(F)cc2)nc1N,67,i,i,i,nt,i,i
COc1ccc(C2NC(=O)NC(C)=C2C(=O)OC2CCCCC2)cc1 (centres undefined),42,i,nt,i,nt,i,i

# Screening results as filed in PubChem.
